Results from PubChem BioAssay (NCI).
About 79,000 compounds went through this panel and 15% of them were active in at least one assay; those are over-represented in the sample as a whole. Values without a mark were called inactive. Cut-off read from the data, not from the text of the source: active = growth inhibition above about 70%; inactive = the rest.

Experiment: NCI Yeast Anticancer Drug Screen. Data for the rad50 strain (AID 155);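 note: 0% = growth of vehicle-only cultures of the same strain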
Conditions: S. cerevisiae rad50 strain growth inhibition; at 50.0 µM; active compounds read high
Summary of the method: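 DNA repair mutant yeast, compound exposure, growth read-out; inhibition is taken relative to vehicle.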

Compared with CCCC(=O)Nc1cc(C(=O)N2C[C@@H]3C[C@]34C2=CC(=O)c2[nH]cc(C)c24)n(COC)c1, COc1cc(CC(=O)O)c(Br)cc1C is lower in growth inhibition: 26.5% for the first, 5.95% for the second.

Compared with COC(=O)CCSCCC(=O)OC, CCCC(CCC(C)=O)[N+](=O)[O-] (stereo not given) is lower in growth inhibition: 1.5% for the first, -9.05% for the second.

Going from C/C(=N/NC(=S)Nc1cccc(Cl)c1)c1cccc(/C(C)=N\NC(=S)Nc2cccc(Cl)c2)n1 to O=c1c2cnc3cc(Cl)ccc3c2[nH]n1-c1ccc(Cl)cc1, the growth inhibition falls from 47% to -1.3%.

First: COc1ccc(C/C=N/Nc2ccc([N+](=O)[O-])cc2[N+](=O)[O-])cc1OC
Second: COc1ccc2nc(-c3ccc(F)cc3)cc(C(=O)O)c2c1
The growth inhibition of the first is higher: 1.7% for the first, -4.6% for the second.

Going from COC(=O)c1ccc(/C=C2\CCc3ccccc3C2=O)cc1 to O=C(Cc1ccccc1)NN1C(=O)/C(=C\c2ccc(O)cc2)SC1=Nc1ccccc1, the growth inhibition rises from -9.9% to 5.5%.

First: O=c1c2cc3c(=O)n(O)c(=O)c3cc2c(=O)n1O
Second: CC1(O)CC2(O)C=CC3=C(C(=O)c4cccc(O)c4C3=O)C2(O)C(=O)C1O (stereo not given)
The growth inhibition of the first is lower: 12.4% for the first, 14.2% for the second.

Going from O=C1C(O)=CC(=C(c2ccccc2)c2ccccc2)c2cc(Br)ccc21 to O=C(Cc1ccccc1C(=O)O)c1ccccc1, the growth inhibition falls from 33.7% to -16.6%.

Compared with CCCCCC(CN(C)C)C(=O)CC(SCC)c1ccccc1 (stereo not given), CCOC(=O)NCc1ccccc1 is lower in growth inhibition: 27.7% for the first, 19% for the second.

Going from C[P+]1(CCc2ccc(Cl)cc2)CC=CC1 to Cc1ccc(N=Cc2cccs2)c(Br)c1, the growth inhibition falls from -4.15% to -5.7%.

First: CCN(CC)C(=O)CC(C)(C)O
Second: CCN(CC)CCC1CCNCC1
The growth inhibition of the first is higher: 4.95% for the first, 0.5% for the second.

Going from C=CCC1CCC/C1=N\O (stereo not given) to OC12C=CC(CCCC1)O2 (stereo not given), the growth inhibition rises from -13.4% to 0.35%.

Going from N#CCc1nc(-c2ccccc2)n[nH]1 to CCc1ccccc1NOC, the growth inhibition falls from 11.2% to 7.65%.

First: CCCCCCCC(=O)NC(O)C(Cl)(Cl)C(C)Cl (stereo not given)
Second: CCCCCCCCCCCCC1CC(=O)OC1=O (stereo not given)
The growth inhibition of the first is higher: 31.1% for the first, 3.65% for the second.

Going from C=C(C)c1ccc(B2Nc3ccccc3N2)cc1 to O=C1c2c(c3c4ccccc4[nH]c3c3[nH]c4ccccc4c23)C(=O)N1Cc1ccccc1, the growth inhibition falls from 53.6% to -9.4%.

First: COC(=O)C1C(O)C(C)C(O)OC1C(C)C(O)C(C)/C=C\C=C(/C)C(=O)Nc1c(C)c(OC(C)=O)c2c(c1O)C(=O)C(C)=C1OCOC(/C(C)=C/C(C)=O)=C12 (stereo not given)
Second: CCCCCCCCCO/N=C\c1c2c(O)c3c(O)c(C)c4c(c3c1O)C(=O)C(C)(O/C=C\C(OC)C(C)C(OC(C)=O)C(C)C(O)C(C)C(O)C(C)/C=C\C=C(\C)C(=O)N2)O4 (stereo not given)
The growth inhibition of the first is higher: 14.6% for the first, -1.15% for the second.

Going from CCOC(=O)Cc1c(Cc2[nH]c(C(=O)OCc3ccccc3)c(CC(=O)OCC)c2CC(=O)OCC)[nH]c(C(=O)OCc2ccccc2)c1CC(=O)OCC to Cc1cccc(C2=C/C(=C(\SS/C(C(=O)c3ccc(OCC(=O)O)c(Cl)c3Cl)=C3\C=C(c4cccc(C)c4)SS3)C(=O)c3ccc(OCC(=O)O)c(Cl)c3Cl)SS2)c1, the growth inhibition rises from -10.7% to -6.65%.

Compared with NC(=O)c1ccccc1C(N)=O, Cc1ccccc1NC(=O)/C=C\C(=O)O is lower in growth inhibition: 13.4% for the first, 8.9% for the second.

First: CC1(C)CC(OP(=O)(c2ccccc2)c2ccccc2)CC(C)(C)N1O
Second: O=C(CP(c1ccccc1)c1ccccc1)c1cccc(C(=O)CP(c2ccccc2)c2ccccc2)c1
The growth inhibition of the first is higher: 5.25% for the first, -4.3% for the second.

Compared with O=C(NO)c1c(F)c(F)c(C(=O)NO)c(F)c1F, NC(CCC(=O)NC(CSSCCCCS(=O)O)C(=O)NCC(=O)O)C(=O)O (stereo not given) is higher in growth inhibition: -2.5% for the first, -1.65% for the second.

First: NCCCCC(N)C(=O)O.[Cu+2] (stereo not given)
Second: CN1C/C(=C\c2ccco2)c2nc(N)nc(-c3ccco3)c2C1
The growth inhibition of the first is lower: -13.6% for the first, -6.15% for the second.
